PubChem BioAssay (NCI)
This is part of a sample that, as a whole, favours compounds with a hit. Of some 83,000 tested, about 20% had one in any assay.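 Single-concentration screen, 48 h exposure, 96-well plates. Endpoint: percent growth. Below 10 = active.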 A number with no mark means an inactive call. The source made the active and inactive calls. *1 amine or outer side, *2 acyl side, *3 side chain or, on linkers, in order; H or OH if unused. Where a SMILES comes first, the peptide text is derived from it. Bridges are numbered along the chain shown (N, C = ends). Roman numbers before positions name the chains, in order. [ ]: non-standard residue; d: D form. Actinocin(1to9) = Cc1c2oc3c(C)ccc(C(=O)[*:2])c3nc-2c(C(=O)[*:1])c(N)c1=O; NMeV = CN[CH](C(=O)O)C(C)C; Sar = CNCC(=O)O

Each compound was assayed on M14 melanoma (assay: NCI-60 one-dose screen, 48 h (100 = growth as untreated, 0 = no growth, -100 = all killed)). Settings: 10 µM unless noted.
Procedure: Growth inhibition of the M14 human tumor cell line is measured as a screen for anti-cancer activity. Cells are grown in 96 well plates and exposed to the test compound for 48 hours. Compounds are tested at a single concentration, which is 10^-5 M for most compounds. The reported endpoint is percent growth (GI% or GIPRCNT), where numbers from 0 - 100% represent growth inhibition, and numbers from -100% - 0 represent cell death. For example, a value of 40 represents 60% growth inhibition. A value of 0 means no net growth occurred over the course of the experiment. A value of -40 indicates 40% of cells at the beginning of the experiment died by the end of the experiment. A value of -100 means all cells are dead at the end of the experiment.
NCI-60 Human Tumor Cell Lines Screen was performed using the standard one-dose NCI protocol, which is described in more detail at https://dtp.cancer.gov/discovery_development/nci-60/default.htm.
Compounds with GIPRCNT values below 10 were considered active. Activity score was based on GIPRCNT using the following formula: […]
Score is 0 for GIPRCNT values of 100 or above, 50 for GIPRCNT values of 0, and 100 for GIPRCNT values of -100.

Row | Structure (SMILES) | growth
1 | CCOc1ccc2c(c1)/C(=C\C=C\C1CC(C)C3CC(OCC)CCC3N1CC)CC(C)N2CC (stereo not given) | 14.9%
2 | O=C(c1ccccc1)c1ccc(O)c2ncccc12 | 35.5%
3 | O=[N+]([O-])c1cc(-c2ccccc2)c(O)c([N+](=O)[O-])c1 | 101%
4 | N#C/C(=N\Nc1ccc(Cl)cc1)C(=O)C1CC1 | 52.2%
5 | C/C(=N\NC(=S)N1CC2CCC(CC2)C1)c1ccccn1 | -32.4% (active)
6 | CC1(C)N=c2cc3c(cc2N1c1ccc(Cl)cc1)=Nc1ccccc1N3c1ccc(Cl)cc1 | 19.3%
7 | NC(=Nc1nc(-c2ccccn2)cc2ccccc12)c1ccccn1 | -55% (active)
8 | O=C(Cc1ccccc1)C(F)(F)F | 99.6%
9 | O=C(CBr)c1ccc(OC(=O)c2ccccc2)cc1 | 87.4%
10 | CC(C)=C1C=C2CC[C@@H]3[C@](C)(CCC[C@@]3(C)C(=O)O)[C@H]2CC1 | 100%
11 | Cc1ccc(Nc2ccc(O)c3c2C(=O)c2c(O)ccc(Nc4ccc(C)cc4)c2C3=O)cc1 | 102%
12 | CC(C)(C)c1ccc(O)c(-c2ccccc2)c1 | 121%
13 | CN(C)c1ccc2cc3c(cc2c1)Oc1ccccc1N3.[Cl][Zn][Cl] | 102%
14 | Oc1ccc2ccccc2c1N=Nc1nccs1 | 26.3%
15 | CN(C)c1ccc(/C=C/c2cc[n+](C)c(/C=C/c3ccc(N(C)C)cc3)c2)cc1 | 14.4%
16 | O=C1/C(=C/c2ccccc2)CCC/C1=C\c1ccccc1 | 64%
17 | NNc1ccc(Cl)cc1Cl | 67.6%
18 | O/N=C1\c2ccccc2-c2ccc(F)cc21 | 107%
19 | NC(=S)N/N=C\c1nccc2c(N)cccc12 | -34.8% (active)
20 | O=C(c1ccccc1)C(O)C(Br)(CBr)c1ccccc1 (stereo not given) | 82.6%

Row | Structure (SMILES) | growth
21 | NCCCN(CCCN)CCCNCc1c2ccccc2c(CNCCCN(CCCN)CCCN)c2ccccc12 | 98.8%
22 | Nc1ccc(Oc2ccccc2)c(Cl)c1 | 94.6%
23 | Cc1c(O)ccc(SC#N)c1C | 97.4%
24 | O=C1C=CC(=O)N1c1ccccc1 | 94.2%
25 | NC(=S)N/N=C/c1ncccc1O | -56.2% (active)
26 | O=[N+]([O-])c1ccc(C(Br)c2ccc([N+](=O)[O-])cc2)cc1 | 22.6%
27 | Cc1cc(=O)oc2cc(O)cc(O)c12 | 102%
28 | O=C1/C(=C\c2ccc([N+](=O)[O-])cc2)CS(=O)(=O)C/C1=C/c1ccc([N+](=O)[O-])cc1 | -92.2% (active)
29 | CC1(C)OC2C(COC(c3ccccc3)(c3ccccc3)c3ccccc3)OC(c3c[nH]c4c(N)ncnc34)C2O1 (stereo not given) | 52.5%
30 | CCC(C)C1NC(=O)C(NC(=O)c2c3nc4c(C(=O)NC5C(=O)NC(C(C)CC)C(=O)N6CCCC6C(=O)N(C)CC(=O)N(C)C(C(C)C)C(=O)OC5C)ccc(C)c4oc-3c(C)c(=O)c2N)C(C)OC(=O)C(C(C)C)N(C)C(=O)CN(C)C(=O)C2CCCN2C1=O (stereo not given) (I: TIP[Sar][NMeV] / II: TIP[Sar][NMeV]; ester I:1-I:C, II:1-II:C; linker I:N-II:N via Actinocin(1to9); configuration not given here) | -95.6% (active)
31 | Oc1ccc2c(c1)CCc1ccccc1-2 | 102%
32 | Cc1cc(C(=O)c2ccc(Cl)cc2)ccc1O | 89.2%
33 | COC1=CC(=O)c2c(O)c3c(c(O)c2C1=O)CC(C)(O)OC3 (stereo not given) | -52.4% (active)
34 | Cc1ccccc1NC(=O)Cc1csc2[n+]1C(=O)/C(=C/c1ccc([N+](=O)[O-])cc1)S2 | 85.8%
35 | O=C(Cc1nc2cc(Cl)c(Cl)cc2nc1CC(=O)c1ccccc1)c1ccccc1 | 75.2%
36 | CC1CC(C)(C)OB(OC(C)CC(C)(C)OB2OC(C)CC(C)(C)O2)O1 (stereo not given) | -55.3% (active)
37 | CC(CSc1n[nH]c(=S)s1)c1ccccc1 (stereo not given) | 106%
38 | N#CC1c2ccccc2C=CN1C(=O)CCCl (stereo not given) | 97.3%
39 | C/C(=N/NC(N)=S)c1ccc(C)cc1 | 82.7%
40 | O=C1C(=O)c2cc([N+](=O)[O-])ccc2-c2ccccc21 | -90.2% (active)
